Shown are actives, neighbours in structure and some others; about 5.9% of the full set was active somewhere.
HSF1 activator = increases HSF-1 driven luciferase reporter signal; AID 504408; NIH3T3-HGL HSF-1 luciferase reporter, MG132, 8 h; 100% = twice DMSO control signal; 300,000 tested, 1.7% active; activation, % at 9 µM;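 active means mean replicate activation of at least 50% with a set share of replicates each reaching 50%; inconclusive means only one of those two conditions met; inactive means mean below 50% and too few replicates reaching it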
AHR activator = activators of human aryl hydrocarbon receptor; AID 2796; activation, % at 5 µM; P35869; AHR-responsive luciferase reporter cells, luminescence; 320,000 tested, 2.5% active; in the data active means activation above about 47%
HSF1 inh = HSF1 inhibition; NIH3T3-HGL HSE-luciferase, MG132-induced, luminescence 8 h; active compounds read low; activity change, negative = inhibition, % at 7.5 µM (by protocol); 300,000 tested, 0.77% active; AID 2098;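 active means more than half of replicate wells show activity change below -50%, luminescence cut by over half; inconclusive means some wells, but at most half, below -50%; inactive means no replicate well below -50%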;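 further: luciferase reports HSF-1 transcriptional activity via heat shock element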
GAA850 FXN act = frataxin GAA850 promoter activation; HEK293 lucGAA850 FXN promoter luciferase reporter, 24 h; percent of 10 µM SAHA response; activation, % at 6 µM; 360,000 tested, 0.56% active; AID 540364;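 active means activation above the average of all compounds screened plus 3 SD, cutoff fixed separately per campaign, cut at about 7.5% in these data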
NR0B1 inh = inhibits human nuclear receptor DAX1; P51843; HEK293 Gal4-DAX1 luciferase reporter, luminescence; inhibition, % at 6.75 µM; 340,000 tested, 0.99% active; AID 504766;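 active means inhibition above the mean over all tested compounds plus 3 SD, cut at about 4.2% in these data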;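 further: inhibition shows as a rise in luminescence from relieved DAX1 repression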
HSP90 refold inh = inhibitors of HSP90 luciferase refolding in rabbit reticulocyte lysate; 290,000 tested, 0.91% active; inhibition, % at 5.6 µM; luciferase refolding luminescence, 3 h;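 active means inhibition above the screen-wide mean plus 3 SD, computed separately per campaign, cut at about 16% in these data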;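 further: inhibitors lower the luminescence because luciferase stays unfolded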
Large screens that a line does not name were inactive.

COc1ccc(Br)cc1/C=N/N1C(=O)CSC1=S	AHR activator 48.8
CC1CCCC(C)N1C(=O)Cn1cc(/C=C2/C(=O)Nc3ccccc32)c2ccccc21 (stereo not given)	none
Cc1occc1C(=O)N/N=C/C(Br)=C\c1ccccc1	HSF1 activator 363.2
CCCN1C2=NCCN2c2ccccc21	none (no result: HSF1 activator, HSF1 inh)
Cc1c(C=NNC(=O)c2ccc(Br)cc2)c2ccccn2c1C(=O)c1ccncc1	none (no result: HSF1 activator, HSF1 inh, HSP90 refold inh)
COc1ccc(/C(N)=N/OC(=O)CCc2ccccc2)cc1	HSF1 activator 54.7
CC1CC(O)C(C)CN1 (stereo not given)	NR0B1 inh 5.4 (no result: AHR activator)
COCC(=O)Nc1ccc(OCc2ccccc2)cc1	none
Cc1ccc(CNc2nc(NCc3ccccc3)nc3ccsc23)c(C)c1	none (no result: HSF1 activator, AHR activator, HSF1 inh, NR0B1 inh, HSP90 refold inh)
CCNC(=S)NNC(=O)CC(C)C	NR0B1 inh 6.7
O=C(Nc1ccc(F)cc1)Nc1ccc(Oc2ncnc3cc(Cl)ccc23)nc1	none
Cc1cc(C)nc(N/N=C/C=C/c2ccccc2)n1	none
CCC1Oc2ccc(C)cc2N(Cc2cccc(C)c2)C1=O (stereo not given)	HSF1 activator 54
CCCCN(C=O)c1c(CC)nc2ccc(C(=O)NCCN(C)C)cn12	none (no result: HSF1 activator, AHR activator, HSF1 inh, NR0B1 inh, HSP90 refold inh)
Cc1c(/C=C2\NC(=O)NC2=O)c2ccccc2n1C	AHR activator 75
Cc1onc(-c2ccc3c(c2)OCO3)c1-c1ccc2[nH]ccc2c1	none
C/C(CC(=O)Nc1ccccn1)=N\NC(=O)C(=O)Nc1cccc(C)c1	none
COc1ccc(NC(=S)c2ccncc2)cc1	none
COC(=O)c1[nH]c2ccc(Br)cc2c1NC(=O)CN1CCCc2ccccc21	HSF1 activator 56.5, AHR activator 47.7
COc1ccc(NC(=O)NCCN2C(=O)C3C4C=CC(C4)C3C2=O)cc1 (stereo not given)	NR0B1 inh 6.0
C=CCn1c(=O)[nH]c2nc3cc(N=CN(C)C)c(C)cc3nc2c1=O	AHR activator 68
COc1cccc(-c2cc(C(=O)Nc3ccc([N+](=O)[O-])cn3)c3ccccc3n2)c1	none
COC(=O)[C@]1(Cc2ccccc2)N[C@H](CN(C)C(=O)c2ccc(C(C)(C)C)cc2)[C@@H]2C(=O)N(Cc3ccccc3)C(=O)[C@@H]21	none (no result: HSF1 activator, HSF1 inh, HSP90 refold inh)
O=C(CN1CCN(CCN2C(=O)c3cccc4cccc(c34)C2=O)CC1)c1ccc(F)cc1	none
CC(=O)C1=C(C)NC(SCC(=O)c2cc(Cl)ccc2Cl)=C(C#N)C1c1ccco1 (stereo not given)	AHR activator 83
O=C(N/N=C/c1ccccc1)c1ccco1	NR0B1 inh 5.8
COc1ccc(NC(=S)Nc2ccc(Oc3ccccc3)cc2)cc1	HSF1 inh -65
O=[N+]([O-])c1ccc(Cl)c(S(=O)(=O)Nc2cccc(S(=O)(=O)NC3=NCCC3)c2)c1	AHR activator 52 (no result: HSF1 activator, HSF1 inh, HSP90 refold inh)
C=CCc1cccc(CNc2ccc(S(=O)(=O)Nc3nccnc3OC)cc2)c1O	none
C=C(C)CNC(=O)CCc1nnc(C2(c3ccc(Cl)cc3)CCC2)o1	none
C/C(=C\C(=S)Nc1ccccc1)Nc1ccc2ccccc2c1	none
Cn1c(-[n+]2c(-c3ccccc3)cc(-c3ccccc3)cc2-c2ccccc2)nc2c([N+](=O)[O-])cccc21	AHR activator 68
C=CCN(Cc1cc(OC)ccc1OC)C(=O)c1cc2ccc(OC)cc2[nH]1	none (no result: AHR activator)
CCCC1=C(C(=O)OCC)C(c2cccs2)n2ncnc2N1 (stereo not given)	none
Cc1[nH]c2ccccc2c1/C=N/NC(=O)c1cccs1	AHR activator 74, NR0B1 inh 7.9
Cc1nc2c(ccc3nc(NC(=O)C4CC4)sc32)s1	none
COc1ccc(Nc2cc(C)nc(NCc3ccccc3)n2)cc1	none (no result: NR0B1 inh)
COc1cccc(/C=N/Nc2cc(N3CCOCC3)ncn2)c1O	AHR activator 48
O=C1C(C=NCc2ccccn2)=C(O)c2ccccc21	HSF1 activator inconclusive, AHR activator 60
O=C1Nc2ccccc2OC1CC(=O)N1CCOCC1 (stereo not given)	NR0B1 inh 6.0
CCOC(=O)C(=Cc1ccc(OCc2ccc([N+](=O)[O-])cc2)c(OC)c1)C(=O)OCC	HSF1 activator 77
